Screens: PubChem BioAssay, National Center for Advancing Translational Sciences (NCATS)
DT40 TDP1 no CPT – qHTS for Inhibitors of human tyrosyl-DNA phosphodiesterase 1 (TDP1): qHTS in cells in absence of CPT; DT40 Tdp1-/- hTDP1 cells, no CPT, ATP luminescence, 48 h; Potency, µM (titrated, usually from 46.2 µM), for inactives: top-dose activity change, negative = growth inhibition, hits mostly inhibitors; 420,000 tested, 15% active; AID 686978, 2013; further: potency means the concentration at half of the fitted maximal effect; nearly all actives have a fitted effect of over 55% in size
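Chicken DT40 Tdp1-/- cells stably complemented with human TDP1 were seeded at 400 cells/well with DMSO in place of 20 nM camptothecin. After compound pinning, cells grew at least 48 hr at 37 °C; viability read by CellTiter-Glo luminescence.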
HT1080 IDH1KD tx – qHTS for induction of synthetic lethality in tumor cells producing 2HG: qHTS for the HT-1080-IDH1KD cell line | HT-1080 IDH1 knockdown viability, ATP luminescence, 48 h | Potency, µM (series often up to 46.1 µM), for the others: top-dose activity, negative = toxicity, usual class: cytotoxic | 360,000 tested, 2% active | AID 686971, 2013;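 further: potency means the concentration at half of the fitted maximal effect; 0% = DMSO wells and -100% = cell-free medium wells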
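Knockdown cells (IDH1KD HT-1080) received compounds 2 h after plating at 750 cells/well and were kept 48 h at 37 °C in 5% FBS RPMI. A CellTiter-Glo luminescence read gave % activity for curve fitting.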
HT1080-NT tox – qHTS for induction of synthetic lethality in tumor cells producing 2HG: qHTS for the HT-1080-NT fibrosarcoma cell line; AID 686970, 2013; 360,000 tested, 1.6% active; HT-1080-NT fibrosarcoma viability, CellTiter-Glo ATP luminescence, 48 h; Potency, µM (doses to about 46.1 µM), inactives show top-dose activity, negative = less viability, most hits filed as cytotoxic;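 further: NT is the 2HG producing partner of a matched IDH1 knockdown line; potency means the concentration at half of the fitted maximal effect; 0% = DMSO-treated cells and -100% = media-only wells without cells; nearly all actives have a fitted effect of over 55% in size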
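Compounds were tested in concentration-response format on HT-1080-NT cells for 48 hours at 37 degrees C. Cell viability came from CellTiter-Glo luminescence; curves were classified by r2, response magnitude and activity.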
TDP1 cell CPT – qHTS for Inhibitors of human tyrosyl-DNA phosphodiesterase 1 (TDP1): qHTS in cells in presence of CPT. AID 686979, 2013. chicken DT40 Tdp1-/-;hTDP1 cells + 20 nM CPT, ATP luminescence, 48 h. 420,000 tested, 12% active. Potency, µM (doses to about 46.2 µM), without a hit: at the top dose activity change, negative = growth inhibition, usual class: inhibitors; further: potency means the concentration at half of the fitted maximal effect; nearly all actives have a fitted effect of over 55% in size
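Cell growth measured by CellTiter-Glo luminescence after a minimum 48 h, 37 C compound exposure with 20 nM CPT in Tdp1-knockout DT40 cells stably expressing hTDP1, seeded 400/well; qHTS titration format.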
IL-1B inflam inh – qHTS for Inhibitors of Inflammasome Signaling: IL-1-beta AlphaLISA Primary Screen; THP-1 LPS/ATP IL-1B secretion, AlphaLISA, 16 h; hits give low values; AID 743279, 2014; 360,000 tested, 4.7% active; activity change, % at 57.5 µM; in the data active means activity change below about -50%; inconclusive means mostly about -30% to -49%
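THP-1 cells pretreated 1 hr with compounds (up to 57.5 uM final), then stimulated with LPS (250 ng/mL final) plus ATP (1.25 mM final); secreted IL-1B measured by AlphaLISA after 16 hr, decreased signal indicating inhibition.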
* hit, by the source's call; i = inactive; ? = inconclusive; . = no result shown; [ ] = dose if it differs, or a comment. Only some compounds are listed: those with a hit (about 19% of all), similar ones and a draw of the others. Unless noted, the call rests on the fitted dose curve; in most records, active means well fitted curve in the direction sought with a large enough effect; inconclusive means small, poorly fitted or top-dose-only effect, or another doubt; inactive means no such curve, though single readings can be large; an effect the other way counts as inactive or inconclusive. Unless noted, on the % scale 0 is the no-effect control and ±100 the full control effect.

SMILES	DT40 TDP1 no CPT	HT1080 IDH1KD tx	HT1080-NT tox	TDP1 cell CPT	IL-1B inflam inh
COC(=O)[C@@H]1CCCN1C(=O)c1c(OC)cc(=O)n2c1CCN(Cc1ccc3c(c1)CCO3)CC2	-4%	.	.	27%	.
Fc1ccccc1COc1ccc(/C=N/NC(=S)NCc2ccccc2)cc1	13µM*	-7%	-9%	12µM*	-6
O=C(NC(=S)Nc1ccc(Cc2ccncc2)cc1)c1ccccc1Cl	?	19%	20%	?	-21
CCSC1=C(C#N)C2(CCCC2)C(C#N)=C(N)N1	16µM*	-2%	-4%	7.3µM*	-17
Cc1ccc2c(c1)S(=O)(=O)N(C)C(c1ccccc1)=C2	?	10%	2%	18µM*	-16
Oc1ccc(Br)cc1/C=N/Nc1ncc(-c2ccccc2)cn1	8.2µM*	-8%	-15%	6.5µM*	34
CN1c2ccccc2C(C)(C)C12C=Cc1cc(O)ccc1O2 (stereo unspecified)	16µM*	?	?	13µM*	-74*
COc1cccc(NC(=O)C2CCCN(c3ncnc4onc(-c5ccc(F)cc5)c34)C2)c1 (stereo unspecified)	16µM*	.	.	?	.
Fc1ccc(-c2[nH]ncc2CN2CCN(c3ccc(F)cc3)CC2)cc1	?	?	-8%	-26%	.
COc1cc(SC)ccc1C(=O)Nc1ccc(C)cc1	?	-3%	-3%	-18%	-57*
S=C(NCCN1CCOCC1)Nc1ccccc1Cl	1%	0%	-1%	-3%	i
COc1ccc(OC)c(Nc2nc(NCc3ccco3)c3ccccc3n2)c1	23µM*	?	21µM*	?	-97*
CCOc1cc2[nH]c(=O)n(CCCCC(=O)N3CCN(c4ccccc4OC)CC3)c(=O)c2cc1OCC	9.2µM*	.	.	13µM*	.
COc1ccc(NN=Nc2nc3c([nH]2)c(=O)n(C)c(=O)n3C)cc1	?	-11%	-12%	21µM*	28
Cc1ccc(O)c(-c2cc(C(F)(F)C(F)F)[nH]n2)c1	16µM*	?	-22%	?	-8
COCCN(CCOC)S(=O)(=O)c1ccc(C(=O)Nc2sc3c(c2C(=O)OC)CCN(C)C3)cc1	?	.	.	-13%	.
O=C(c1ccco1)N1CCN(c2nc(-c3ccc(F)cc3)cs2)CC1	-24%	-19%	-9%	?	-5
COc1ccc(NC(=O)c2c(-c3ccccc3Cl)noc2C)c(OC)c1	?	?	?	?	2
CCOc1ccccc1NC(=O)C(=O)N/N=C/c1ccc([N+](=O)[O-])cc1	3%	22%	19%	1%	-20
COc1cccc(-c2ccc3ncnc(N(C)C)c3c2)c1	?	.	.	21µM*	.
CC(C)(C)c1ccc(S(=O)(=O)N2CCN(C(=O)C3=COCCO3)CC2)cc1	?	-2%	-3%[9.24 µM]	29µM*	10
O=C(Nc1ccc(Cl)cc1)c1ccc(Br)cc1F	?	-7%	-16%	-11%	0
CC(C)(C)c1ccccc1OCCCCCNCCO	?	?	?	?	-53*
CC(=O)c1c(C)[nH]c(C(=O)OCC(=O)Nc2ccccc2Cl)c1C	15µM*	-18%	-30%	16µM*	127
CN1c2ccccc2-c2ccccc2S1(=O)=O	?	1%	13%	32µM*	30
SMILES	DT40 TDP1 no CPT	HT1080 IDH1KD tx	HT1080-NT tox	TDP1 cell CPT	IL-1B inflam inh
COc1ccc(OCC(=O)Nc2ccc3c(c2)nc(CCN2CCCCC2)n3C)cc1	17%	11%	1%	-31%	?
CCc1[nH]nc2c1C1(CCN(C(=O)OCc3ccccc3)CC1)C(C#N)=C(N)O2	-29%	17%	25%	?	53
O=C1C2CCCCC2C(=O)N1c1ccc(NC2CCCCC2)c([N+](=O)[O-])c1 (stereo unspecified)	?	-3%	-8%	?	-3
CCCCCCCCn1c(=O)c(C(=O)OCC)c(O)c2ccccc21	?	-3%	-3%	?	14
CC1C(=O)N2CCCc3cc(S(=O)(=O)NCc4ccccc4Cl)cc1c32 (stereo unspecified)	-2%	-1%	1%	?	42
COc1ccc(CN2C(=O)c3ccccc3C2c2nnnn2-c2ccc3c(c2)OCCO3)cc1OC (stereo unspecified)	21µM*	15%	8%	15µM*	40
CCOc1ccc(NC(=O)CN(C)C(=O)c2c(C)nn(-c3ccccc3)c2Cl)cc1OCC	-13%	5%	0%	5%	-5
C/C(=N\NC(=S)Nc1cc(S(=O)(=O)N2CCOCC2)ccc1Cl)c1ccc(N2CCOCC2)cc1	2.6µM*	-1%	-1%	2.9µM*	-27
O=C(Nc1ccc(C(F)(F)F)cn1)Nc1cccs1	8%	12%	0%	1%	1
O=S(=O)(c1ccccc1C(F)(F)F)N1CCOCC1	0%	7%	8%	2%	-6
O=C(NCCc1ccc(F)cc1)C(=O)NCC(c1ccco1)S(=O)(=O)c1ccccc1 (stereo unspecified)	-7%	.	.	-2%	.
Cc1c(N)cc2c(c1N)C(C)(C)CC2(C)C	-26%	21%	12%	-28%	50
CC(C)(C)NC(=O)NC(=O)CN1CCCCCCC1	-18%	-4%	-3%	9%	20
CCNC(=O)C1(C)CCCN(Cc2cc3ccccc3o2)C1 (stereo unspecified)	?	2%	?	?	28
O=C(COc1ccccc1C(=O)Nc1ccccc1)Nc1ccc2ccccc2c1	20µM*	-9%	-18%	?	.
O=C(c1cccs1)N1C[C@H](n2cc(C3CC3)nn2)[C@@H](O)C[C@@H]1c1ccc(Cl)cc1	?	-5%	-8%	-29%	-18
C#CCOCCOCCOCCNc1nc(N2CCN(C(=O)[C@H](CC(N)=O)n3cc(C(N)[C@H](C)CC)nn3)CC2)nc(N2CCN(C(=O)[C@H](CC(N)=O)n3cc(C(N)[C@@H](C)CC)nn3)CC2)n1 (stereo partly specified)	-24%	15%	15%	2%	18
c1ccc2c(C(c3nnnn3-c3ccc4c(c3)OCCO4)N3CCOCC3)ccnc2c1 (stereo unspecified)	-2%	-1%	12%	3%	5
O=C(NCc1cccnc1)C1CCC(c2ccc(Cl)cc2)CC1 (stereo unspecified)	16µM*	-16%	?	?	-24
COc1cc(C2CC(=O)Nc3cc4c(cc32)OCO4)cc(OC)c1O (stereo unspecified)	?	.	.	3%	.
